{"source": "PubChem BioAssay (Tox21)", "note": "Activity calls are given as the source filed them. Entries that show only a call come without a potency. The call rests on the fitted dose curve; in most records, active means well fitted curve in the direction sought with a large enough effect in the repeat runs; inconclusive means weak or mixed curves; inactive means flat fitted curve, though single readings scatter."}
{"assay": "qHTS assay to test for compound auto fluorescence at 535 nm (green) in HepG2 cells (AID 720675)", "conditions": "green autofluorescence 485/535 nm, 1 h; series mostly up to 46 µM", "excerpt": "National Center for Advancing Translational Sciences [NCATS]\nNIH Chemical Genomics Center [NCGC]\nU.S. Environmental Protection Agency [EPA]\nNational Institutes of Environmental Health Sciences [NIEHS]\nNational Toxicology Program [NTP]\nU.S. Food and Drug Administration [FDA]\nCompound auto fluorescence often interferes with screening of the compound library against various biological targets and signaling pathways. Some of these compounds may have fluorophoric properties. Such properties may interfere with the assay outputs resulting in false positives and/or negatives. To decrease such complications and ensure the compound activities are relevant in terms of biological response, the Tox21 10K compound library was screened for auto fluorescence.\nFrom the fluorophores used as reporter signals in our screening assays, the auto fluorescence equivalencies of compounds against three fluorophores have been evaluated: Triamterene, Fluorescein and Rose Bengal sodium for blue, green and red fluorescence, respectively. The fluorescence intensities were measured using Excitation/Emission wavelengths at 405/460nm, 485/535nm and 540/590nm for blue, green and red labels, respectively. This assay includes the green fluorescence data.\nTox21 Assay Protocol Summary:\n2,000 HepG2 cells in 5 uL of culture medium (MEM containing 10% FBS) per well were dispensed into black wall/clear bottom 1536-well plates using a Multidrop Combi Dispenser (ThermoFisher Scientific, Waltham, MA). The assay plates were incubated overnight at 37 C to allow cell attachment to the well bottom, followed by the transfer of 23 nL compound or DMSO vehicle by a pintool work station (Kalypsys , San Diego, CA). After the assay plates were incubated for 1 hr at 37 C and 5% CO2, fluorescence intensities in the assay plates were measured by an Envision (PerkinElmer, Shelton, CT) plate reader using three labels for measuring blue, green and red fluorescence at […] 460, 535 and 590 nm respectively."}
{"smiles": "CC(=O)Oc1cc(C(F)(F)F)ccc1C(=O)O", "Potency": "inactive"}
{"smiles": "O=C(O)[C@H]1CN(C/C=C/P(=O)(O)O)CCN1", "Potency": "inactive"}
{"smiles": "c1ccc(-c2ccc(C(c3ccccc3)n3ccnc3)cc2)cc1", "note": "(stereo not given)", "Potency": "inactive"}
{"smiles": "O=C(O)COc1ccc(C(=O)c2cccs2)c(Cl)c1Cl", "Potency": "inactive"}
{"smiles": "CC(=O)NC[C@H]1CN(c2ccc(N3CCOCC3)c(F)c2)C(=O)O1", "Potency": "inactive"}
{"smiles": "CCCCCN=C(N)N/N=C/c1c[nH]c2ccc(OC)cc12", "Potency": "inactive"}
{"smiles": "C[S+](CC[C@H](N)C(=O)O)C[C@H]1O[C@@H](n2cnc3c(N)ncnc32)[C@H](O)[C@@H]1O", "note": "(stereo not given in full)", "Potency": "inactive"}
{"smiles": "Nc1c(CC(=O)O)cccc1C(=O)c1ccccc1", "Potency": "inactive"}
{"smiles": "OCCCNc1ccccc1", "Potency": "inactive"}
{"smiles": "CCN(CC)CCOC[C@H]1O[C@@H](O)[C@H](OCCN(CC)CC)[C@@H](O)[C@@H]1O", "Potency": "inactive"}
{"smiles": "CCN1CCCC1CNC(=O)c1cc(S(=O)(=O)CC)ccc1OC", "note": "(stereo not given)", "Potency": "inactive"}
{"smiles": "C[C@H](NCCc1ccc(O)cc1)[C@H](O)c1ccc(O)cc1", "Potency": "inactive"}
{"smiles": "CC1(C)S[C@@H]2[C@H](NC(=O)[C@H](N)c3ccc(O)cc3)C(=O)N2[C@H]1C(=O)O", "Potency": "inactive"}
{"smiles": "O=C(CCN1CCC(c2ccccc2)C1)c1ccc2c(c1)OCCO2", "note": "(stereo not given)", "Potency": "inactive"}
{"smiles": "O=C(O)COc1ccccc1/C=N/NC(=O)c1ccncc1", "Potency": "inactive"}
{"smiles": "Cc1cc(C(=O)NCCc2ccc(S(=O)(=O)NC(=O)NN3CCCCCC3)cc2)no1", "Potency": "inactive"}
{"smiles": "NCC1CCC(C(=O)O)CC1", "note": "(stereo not given)", "Potency": "inactive"}
{"smiles": "CO[C@H](C(=O)[C@@H](O)[C@@H](C)O)C1Cc2cc3cc(O[C@H]4C[C@@H](O[C@H]5C[C@@H](O)[C@H](O)[C@@H](C)O5)[C@@H](O)[C@@H](C)O4)c(C)c(O)c3c(O)c2C(=O)[C@H]1O[C@H]1C[C@@H](O[C@H]2C[C@@H](O[C@H]3C[C@](C)(O)[C@H](O)[C@@H](C)O3)[C@H](O)[C@@H](C)O2)[C@H](O)[C@@H](C)O1", "note": "(stereo not given in full)", "Potency": "inactive"}
{"smiles": "COC(=O)[C@H]1[C@H]2C[C@H]3c4[nH]c5ccccc5c4CCN3C[C@H]2CC[C@@H]1O", "Potency": "inactive"}
{"smiles": "COc1cc(NS(C)(=O)=O)ccc1Nc1c2ccccc2nc2ccccc12", "Potency": "inactive"}
{"smiles": "NC[C@@H]1CC[C@@H](N)[C@@H](O[C@H]2[C@H](O)[C@@H](O[C@H]3O[C@H](CO)[C@@H](O)[C@H](N)[C@H]3O)[C@H](N)C[C@@H]2N)O1", "Potency": "inactive"}
{"smiles": "CC1=C(/C=C/C(C)=C/C=C/C(C)=C/C=C/C=C(C)/C=C/C=C(C)/C=C/C2=C(C)CCCC2(C)C)C(C)(C)CCC1", "Potency": "inactive"}
{"smiles": "CC(=O)Nc1ccc(OC(C)=O)cc1", "Potency": "inactive"}
{"smiles": "CCCCCCCCCCCCCCCCCCNC(=O)OC1CCN(C(=O)OC[C@H](COC(=O)N(Cc2cccc[n+]2CC)C(=O)c2ccccc2OC)OC)CC1", "Potency": "inactive"}
{"smiles": "NCc1cccc(C2CCN(C(=O)c3ccc(C#Cc4ccccc4F)o3)CC2)c1", "Potency": "inactive"}
{"smiles": "O=C(O)c1cc2cc(Cc3cccnc3)ccc2o1", "Potency": "inactive"}
{"smiles": "CC(C)=CCC/C(C)=C/CC/C(C)=C/CC/C=C(\\C)CC/C=C(\\C)CCC=C(C)C", "Potency": "inactive"}
{"smiles": "C[C@@H]1C(=O)NC2=Nc3cccc(Cl)c3CN21", "Potency": "inactive"}
{"smiles": "CCCCCCCC/C=C\\CCCCCCCC(=O)N(CCO)CCO", "Potency": "inactive"}
{"smiles": "Cc1cc(-c2ccc(N=Nc3ccc4c(S(=O)(=O)O)cc(S(=O)(=O)O)c(N)c4c3O)c(C)c2)ccc1N=Nc1ccc2c(S(=O)(=O)O)cc(S(=O)(=O)O)c(N)c2c1O", "Potency": "inactive"}
{"smiles": "COc1cccc2c1[C@@H]1CN(CCCCn3c(=O)[nH]c4c(sc5ncc(-c6ccccc6)nc54)c3=O)C[C@@H]1CO2", "Potency": "inactive"}
{"smiles": "O=[N+]([O-])c1ccc(O)c2ncccc12", "Potency": "inactive"}
{"smiles": "CCC(C)(C)c1ccc(CC(C)CN2C[C@@H](C)O[C@@H](C)C2)cc1", "note": "(stereo not given in full)", "Potency": "inactive"}
{"smiles": "CCCCCCCCCCCCCCCCC(C(=O)O)C(O)(CC(=O)O)C(=O)O", "note": "(stereo not given)", "Potency": "inactive"}
{"smiles": "CC(C)NCC1CCc2cc(CO)c([N+](=O)[O-])cc2N1", "note": "(stereo not given)", "Potency": "inactive"}
{"smiles": "COc1cc2c(cc1O)CCN[C@]21CS[C@@H]2c3c(OC(C)=O)c(C)c4c(c3[C@H](COC1=O)N1[C@@H]2[C@H]2c3c(cc(C)c(OC)c3O)C[C@@H]([C@@H]1O)N2C)OCO4", "Potency": "inactive"}
{"smiles": "CCCC(=O)c1cc(O)c(O)cc1O", "Potency": "inactive"}
{"smiles": "CS(=O)(=O)c1ccc([C@@H](O)[C@@H](COC(=O)CN)NC(=O)C(Cl)Cl)cc1", "Potency": "inactive"}
{"smiles": "CN1CCN(CCCN2c3ccccc3Sc3ccc(Cl)cc32)CC1", "Potency": "inactive"}
{"smiles": "O=P(O)(O)C(O)(Cn1ccnc1)P(=O)(O)O", "Potency": "inactive"}
